# Assay outcomes as filed in PubChem.
# Only some compounds are listed: those with a hit (about 4.1% of all), similar ones and a draw of the others.
# FAS-TE inh: blocks the thioesterase domain of human fatty acid synthase; P49327; recombinant FAS-TE, OMFH fluorogenic substrate, fluorescence endpoint; inhibition, % at 15 µM; 360,000 tested, 0.67% active;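 active = compounds whose normalised, plate-corrected inhibition of enzyme fluorescence in the single-dose primary screen is 50% or more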;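 note: 0% = DMSO with enzyme and 100% = substrate without enzyme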
# NR3A LBD binder: modulators (binders) of human NR3A ligand-binding domain | Tm shift relative to glycine control, % at 25 µM | NR3A LBD differential scanning fluorimetry, Tm shift; 0% = protein alone, 100% = glycine-bound protein | 340,000 tested, 2.5% active;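 active = melting temperature shift of at least 10% of the positive control shift, at one fixed dose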
# MPTP block: inhibitors of mitochondrial permeability transition pore. isolated mouse mitochondria, Ca2+ swelling absorbance, 30 min. AID 602449. inhibition, % at 10 µM. 360,000 tested, 1.4% active;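 active = inhibition of 50% or more, scaled per plate between neutral and stimulator controls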;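 note: 0% = DMSO wells given calcium and 100% = 1 mM EGTA wells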
# pCIP destab: p/CIP protein destabilization | Q05BA5 | F442A p/CIP-EGFP cells, EGFP fluorescence, 16 h | decrease of EGFP signal, % at 10 µM | 290,000 tested, 0.01% active | AID 1984;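 active = EGFP signal decrease of at least 30% at 10 µM or well 3 SD below plate mean, unless failing retest; inactive = the rest, including hits failing retest or dose response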
# Target sequence (Q05BA5 1-1403): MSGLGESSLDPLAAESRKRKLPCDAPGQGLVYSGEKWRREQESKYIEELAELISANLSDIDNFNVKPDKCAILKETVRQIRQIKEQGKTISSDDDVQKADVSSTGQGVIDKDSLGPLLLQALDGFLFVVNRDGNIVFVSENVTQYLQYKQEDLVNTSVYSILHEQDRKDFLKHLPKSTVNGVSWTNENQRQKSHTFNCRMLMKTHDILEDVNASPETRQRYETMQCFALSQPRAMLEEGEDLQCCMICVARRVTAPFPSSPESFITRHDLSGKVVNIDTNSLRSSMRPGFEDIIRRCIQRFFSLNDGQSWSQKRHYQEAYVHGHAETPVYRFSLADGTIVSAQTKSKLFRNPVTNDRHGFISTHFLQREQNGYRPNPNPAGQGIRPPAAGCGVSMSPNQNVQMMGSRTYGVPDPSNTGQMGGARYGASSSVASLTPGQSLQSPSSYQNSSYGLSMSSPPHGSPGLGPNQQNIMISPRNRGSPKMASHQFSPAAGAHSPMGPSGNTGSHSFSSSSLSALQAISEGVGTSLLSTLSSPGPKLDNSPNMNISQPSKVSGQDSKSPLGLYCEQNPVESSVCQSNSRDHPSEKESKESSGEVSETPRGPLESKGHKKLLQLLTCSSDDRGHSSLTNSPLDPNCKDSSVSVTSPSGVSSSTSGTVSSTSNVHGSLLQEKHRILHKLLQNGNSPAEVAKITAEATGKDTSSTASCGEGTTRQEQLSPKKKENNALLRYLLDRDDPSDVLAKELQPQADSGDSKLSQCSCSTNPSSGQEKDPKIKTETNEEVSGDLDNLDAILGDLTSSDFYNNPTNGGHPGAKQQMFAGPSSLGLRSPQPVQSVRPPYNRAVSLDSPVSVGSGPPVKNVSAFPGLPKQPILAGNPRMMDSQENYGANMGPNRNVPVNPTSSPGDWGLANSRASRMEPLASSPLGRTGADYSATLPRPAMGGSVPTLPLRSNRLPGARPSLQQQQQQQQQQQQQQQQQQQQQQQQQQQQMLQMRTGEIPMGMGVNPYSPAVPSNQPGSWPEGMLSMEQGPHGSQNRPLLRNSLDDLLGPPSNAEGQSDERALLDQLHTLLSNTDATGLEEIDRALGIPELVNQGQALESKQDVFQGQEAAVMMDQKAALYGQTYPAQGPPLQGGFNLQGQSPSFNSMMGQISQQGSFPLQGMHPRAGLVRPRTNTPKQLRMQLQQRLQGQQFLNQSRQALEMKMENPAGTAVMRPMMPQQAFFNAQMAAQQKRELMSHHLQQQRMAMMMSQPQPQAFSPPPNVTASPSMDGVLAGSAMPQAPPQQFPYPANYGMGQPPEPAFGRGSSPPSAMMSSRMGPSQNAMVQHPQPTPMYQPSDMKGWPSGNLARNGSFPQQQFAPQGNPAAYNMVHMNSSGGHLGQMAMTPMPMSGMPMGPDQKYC
# MIN6 prolif: inducers of beta-cell replication in MIN6 cells | proliferation, % at 10 µM | 330,000 tested, 0.29% active | MIN6 cells proliferation, ATPlite luminescence, 48 h; cells starved in 0.2% serum; 100% = growth in 10% serum;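 active = compounds whose signal lies at least 3.5 SD above the mean of all wells on their plate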;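 note: 0% = DMSO-treated cells in low-serum medium and 100% = 10% serum control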
# Rh123 counter: membrane potential counter-screen of mitochondrial pore inhibitors | shares compounds with MPTP block | isolated mitochondria, Rhodamine 123 fluorescence | inhibition, % at 10 µM | 5,000 tested, 78% active | AID 624504; in the data active = inhibition above about 22%;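 note: 0% = DMSO vehicle and 100% = positive control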
# MPTP swell DR: dose response confirmation of mitochondrial permeability transition pore inhibitors; 780 tested, 58% active; isolated mitochondria swelling, absorbance; shares compounds with MPTP block; IC50, µM; in the data active = IC50 below about 20 µM
# MPTP cs DR: MPTP inhibitor counter-screen activity, dose response | shares compounds with MPTP block | isolated mitochondria counterscreen, fluorescence read-out | IC50, µM | 780 tested, 49% active | AID 651564; in the data active = IC50 below about 80 µM
# Starred values were filed as active, the others as inactive; i = inactive; · = no result given.
SMILES,FAS-TE inh,NR3A LBD binder,MPTP block,pCIP destab,MIN6 prolif,Rh123 counter,others
COc1ccc(N2C(=O)CC(N3CCC(n4c(=O)[nH]c5ccccc54)CC3)C2=O)cc1 (stereo not drawn),-5,-1,-1,9,4,·,
CC[n+]1c(/C=C/C=C/c2ccc(N(C)C)cc2)sc2ccccc21,-4,-2,134*,-29,-6,71*,
N#Cc1ccc(CN2Cc3ccccc3-n3nncc3C2)cc1,-7,·,0,·,·,·,
Cc1cc(=O)[nH]c(CCl)n1,-5,-2,0,0,-4,·,
CC(=O)c1cn(Cc2ccccc2F)c2ccccc12,7,-1,73*,-13,-6,70*,
COC(=O)C1=C(c2cccc(NC(C)=O)c2)C[C@@H]2CC[C@H]1N2C,-12,-1,0,·,-2,·,
CN1CCC(O)(c2ccccc2)C(C(=O)c2ccccc2)C1 (stereo not drawn),0,-3,55*,-24,-3,2,MPTP swell DR=i;MPTP cs DR=>80
CCCc1nc2ccc(Br)cc2c(=O)n1-c1ccc([N+](=O)[O-])c(C(F)(F)F)c1,34,5,94*,-7,0,79*,
COc1ccc(C(=O)C2CCCN(Cc3cnc(C)s3)C2)cc1OC (stereo not drawn),-7,-2,3,-16,1,·,
CCCCCSc1cc(OC)c(CCNC)cc1OC,-10,1,86*,-6,-4,-20,MPTP swell DR=5.3*;MPTP cs DR=>80
C[C@H]1CN([C@@H](C)CO)C(=O)CCCn2nncc2CO[C@H]1CN(C)C(=O)Oc1ccc2ccccc2c1,-2,·,0,·,·,·,
O=C(c1ccc(Cl)cc1)C1CCCN(Cc2cccc3cccnc23)C1 (stereo not drawn),2,-1,2,0,-1,·,
O=Cc1cn(Cc2ccccc2F)c2ccccc12,6,-2,2,9,0,·,
COC(=O)C1=C(c2cccc3c2S(=O)(=O)c2ccccc2-3)C[C@@H]2CC[C@H]1N2C(=O)N1CCOCC1,-4,0,-2,·,-1,·,
CCC(=NCCOc1ccc(Cl)cc1)c1c(O)n(C)c(=O)n(C)c1=O,28,0,96*,-4,-6,90*,
C#C[C@@]1(O)CCC2C3CCC4=C/C(=N/OCC(=O)NC(CCC(N)=O)C(=O)O)CC[C@]4(C)C3CC[C@@]21C (stereo partly drawn),-5,3,2,3,-4,·,
O=C(c1ccc(C(F)(F)F)cc1)C1CCCN(Cc2ccc(CO)o2)C1 (stereo not drawn),-8,1,1,-4,-2,·,
Nc1cc(C(=O)Nc2ccccc2F)ccc1N1CC2CC(C1)c1cccc(=O)n1C2 (stereo not drawn),-1,·,0,·,·,·,
CCC(c1nnnn1-c1ccc(OC)cc1)N1CCC(n2c(=O)[nH]c3ccccc32)CC1 (stereo not drawn),-3,·,-2,·,·,·,
O=C(c1ccc(Cl)cc1)C1CCCN(Cc2cccc3ncccc23)C1 (stereo not drawn),16,-2,97*,-22,-7,72*,
C[C@@H]1CN([C@@H](C)CO)C(=O)CCCn2cc(nn2)CO[C@H]1CN(C)C(=O)Oc1ccc2ccccc2c1,-8,·,-1,·,·,·,
O=C(Nc1ccc(Cl)cc1)Nc1nccs1,2,28*,86*,4,-4,89*,
O=C(c1ccc(C(F)(F)F)cc1)C1CCCN(Cc2ccncc2)C1 (stereo not drawn),-3,1,86*,-25,-4,48*,
CC1(C)C(=O)CC[C@@]2(C)C1=CCC1C2CC[C@]2(C)C(=O)CCC12 (stereo partly drawn),16,-1,59*,·,-4,3,MPTP swell DR=6.3*;MPTP cs DR=13*
Cc1cc(O)c2c(c1)C(=O)C13C(=C2O)C(=O)[C@H]2[C@@H](O)[C@@H]1[C@H]1[C@H](O)[C@@H]3C(=O)C3=C(O)c4c(O)cc(C)cc4C(=O)C312 (stereo partly drawn),1,0,87*,·,-6,-60,
SMILES,FAS-TE inh,NR3A LBD binder,MPTP block,pCIP destab,MIN6 prolif,Rh123 counter,others
COc1ccc(-n2nnnc2C(c2ccccc2)N2CCC3(CC2)C(=O)NCN3c2ccccc2)cc1 (stereo not drawn),14,·,0,·,·,·,
CCC(=NCCc1c[nH]c2ccccc12)c1c(O)n(C)c(=O)n(C)c1=O,10,2,70*,-9,-4,59*,
C[C@H](NC(=O)CCC(=O)N1C[C@H]2C[C@H](C1)c1cccc(=O)n1C2)c1ccccc1,-7,0,-2,-5,-2,·,
CC(=O)O[C@@H]1[C@H]2CC[C@@H]3[C@]1(C[C@@H](OC(C)=O)[C@@]1(O)C([C@@H]4O[C@@H]4C1(C)C)[C@]3(C)O)C[C@@]2(C)O (stereo partly drawn),-7,-2,-2,4,0,·,
CCc1nc2ccc(Br)cc2c(=O)n1-c1ccccc1C(F)(F)F,22,-1,2,·,-2,·,
CN(C)c1ccc(/C=C/C=C/c2sc3ccccc3[n+]2C)cc1,-4,-3,57*,-29,-6,65*,
O=c1c2cc([N+](=O)[O-])ccc2nc(CN2CCOCC2)n1-c1ccccc1F,·,·,·,-23,·,·,
CCC(c1nnnn1Cc1ccccc1)N1CCC(n2c(=O)[nH]c3ccccc32)CC1 (stereo not drawn),0,·,0,·,·,·,
COc1ccc(OC)c(C2=NOC(C(=O)N3CCC4(CC3)OCCO4)C2)c1 (stereo not drawn),-1,3,-1,-3,-1,·,
Cc1ccnc(NC(=O)CCCc2ccc(N(CCCl)CCCl)cc2)n1,3,0,-1,·,·,·,
CN(C)c1ccc(/C=C/c2cc[n+](C)c3ccccc23)cc1,-6,0,75*,-10,·,66*,
O=C1CC(N2CC2)C(=O)N1c1ccccc1 (stereo not drawn),-8,·,-2,·,·,·,
ClC(Cl)=C(c1ccc(Cl)cc1)c1ccc(Cl)cc1,33,0,77*,·,-8,-3,MPTP swell DR=i;MPTP cs DR=78*
Cc1ncc(CN2CCCC(C(=O)c3ccc(C(C)(C)C)cc3)C2)s1 (stereo not drawn),-30,-2,75*,-20,-6,73*,
CC(=O)c1cn(Cc2ccccc2C#N)c2ccccc12,2,1,77*,-34,-6,90*,
CCN(CC)S(=O)(=O)c1ccc(NN=C(C#N)C#N)cc1,1,13*,103*,-14,-5,80*,
COc1ccc(CCn2c(O)c(C=Nc3ccccc3F)c(=O)[nH]c2=O)cc1OC,-4,1,0,-22,-2,·,
CCCCC1(CCCC)C(=O)NC(=Nc2cccc(C)c2)NC1=O,-1,-4,92*,13,-5,93*,
CC(C)[N+](C)(CCC(C(N)=O)(c1ccccc1)c1ccccc1)C(C)C,-2,-1,-3,-6,2,·,
COCCNCCOc1ccc(C(C)(C)c2ccccc2)cc1,-11,-1,78*,-10,-3,-9,MPTP swell DR=7.7*;MPTP cs DR=>80
